Consider 38 molecules from PubChem BioAssay (EPA / NIEHS).

Structures are written as SMILES. Calls of active or inactive are those of the source. How the source made its calls: active means hit-call score of the fitted dose curve at least 0.9, where 1 is the maximum; inactive means score below 0.9.

Fatty acid synthase (Homo sapiens), sequence (P49327 whole entry, looked up): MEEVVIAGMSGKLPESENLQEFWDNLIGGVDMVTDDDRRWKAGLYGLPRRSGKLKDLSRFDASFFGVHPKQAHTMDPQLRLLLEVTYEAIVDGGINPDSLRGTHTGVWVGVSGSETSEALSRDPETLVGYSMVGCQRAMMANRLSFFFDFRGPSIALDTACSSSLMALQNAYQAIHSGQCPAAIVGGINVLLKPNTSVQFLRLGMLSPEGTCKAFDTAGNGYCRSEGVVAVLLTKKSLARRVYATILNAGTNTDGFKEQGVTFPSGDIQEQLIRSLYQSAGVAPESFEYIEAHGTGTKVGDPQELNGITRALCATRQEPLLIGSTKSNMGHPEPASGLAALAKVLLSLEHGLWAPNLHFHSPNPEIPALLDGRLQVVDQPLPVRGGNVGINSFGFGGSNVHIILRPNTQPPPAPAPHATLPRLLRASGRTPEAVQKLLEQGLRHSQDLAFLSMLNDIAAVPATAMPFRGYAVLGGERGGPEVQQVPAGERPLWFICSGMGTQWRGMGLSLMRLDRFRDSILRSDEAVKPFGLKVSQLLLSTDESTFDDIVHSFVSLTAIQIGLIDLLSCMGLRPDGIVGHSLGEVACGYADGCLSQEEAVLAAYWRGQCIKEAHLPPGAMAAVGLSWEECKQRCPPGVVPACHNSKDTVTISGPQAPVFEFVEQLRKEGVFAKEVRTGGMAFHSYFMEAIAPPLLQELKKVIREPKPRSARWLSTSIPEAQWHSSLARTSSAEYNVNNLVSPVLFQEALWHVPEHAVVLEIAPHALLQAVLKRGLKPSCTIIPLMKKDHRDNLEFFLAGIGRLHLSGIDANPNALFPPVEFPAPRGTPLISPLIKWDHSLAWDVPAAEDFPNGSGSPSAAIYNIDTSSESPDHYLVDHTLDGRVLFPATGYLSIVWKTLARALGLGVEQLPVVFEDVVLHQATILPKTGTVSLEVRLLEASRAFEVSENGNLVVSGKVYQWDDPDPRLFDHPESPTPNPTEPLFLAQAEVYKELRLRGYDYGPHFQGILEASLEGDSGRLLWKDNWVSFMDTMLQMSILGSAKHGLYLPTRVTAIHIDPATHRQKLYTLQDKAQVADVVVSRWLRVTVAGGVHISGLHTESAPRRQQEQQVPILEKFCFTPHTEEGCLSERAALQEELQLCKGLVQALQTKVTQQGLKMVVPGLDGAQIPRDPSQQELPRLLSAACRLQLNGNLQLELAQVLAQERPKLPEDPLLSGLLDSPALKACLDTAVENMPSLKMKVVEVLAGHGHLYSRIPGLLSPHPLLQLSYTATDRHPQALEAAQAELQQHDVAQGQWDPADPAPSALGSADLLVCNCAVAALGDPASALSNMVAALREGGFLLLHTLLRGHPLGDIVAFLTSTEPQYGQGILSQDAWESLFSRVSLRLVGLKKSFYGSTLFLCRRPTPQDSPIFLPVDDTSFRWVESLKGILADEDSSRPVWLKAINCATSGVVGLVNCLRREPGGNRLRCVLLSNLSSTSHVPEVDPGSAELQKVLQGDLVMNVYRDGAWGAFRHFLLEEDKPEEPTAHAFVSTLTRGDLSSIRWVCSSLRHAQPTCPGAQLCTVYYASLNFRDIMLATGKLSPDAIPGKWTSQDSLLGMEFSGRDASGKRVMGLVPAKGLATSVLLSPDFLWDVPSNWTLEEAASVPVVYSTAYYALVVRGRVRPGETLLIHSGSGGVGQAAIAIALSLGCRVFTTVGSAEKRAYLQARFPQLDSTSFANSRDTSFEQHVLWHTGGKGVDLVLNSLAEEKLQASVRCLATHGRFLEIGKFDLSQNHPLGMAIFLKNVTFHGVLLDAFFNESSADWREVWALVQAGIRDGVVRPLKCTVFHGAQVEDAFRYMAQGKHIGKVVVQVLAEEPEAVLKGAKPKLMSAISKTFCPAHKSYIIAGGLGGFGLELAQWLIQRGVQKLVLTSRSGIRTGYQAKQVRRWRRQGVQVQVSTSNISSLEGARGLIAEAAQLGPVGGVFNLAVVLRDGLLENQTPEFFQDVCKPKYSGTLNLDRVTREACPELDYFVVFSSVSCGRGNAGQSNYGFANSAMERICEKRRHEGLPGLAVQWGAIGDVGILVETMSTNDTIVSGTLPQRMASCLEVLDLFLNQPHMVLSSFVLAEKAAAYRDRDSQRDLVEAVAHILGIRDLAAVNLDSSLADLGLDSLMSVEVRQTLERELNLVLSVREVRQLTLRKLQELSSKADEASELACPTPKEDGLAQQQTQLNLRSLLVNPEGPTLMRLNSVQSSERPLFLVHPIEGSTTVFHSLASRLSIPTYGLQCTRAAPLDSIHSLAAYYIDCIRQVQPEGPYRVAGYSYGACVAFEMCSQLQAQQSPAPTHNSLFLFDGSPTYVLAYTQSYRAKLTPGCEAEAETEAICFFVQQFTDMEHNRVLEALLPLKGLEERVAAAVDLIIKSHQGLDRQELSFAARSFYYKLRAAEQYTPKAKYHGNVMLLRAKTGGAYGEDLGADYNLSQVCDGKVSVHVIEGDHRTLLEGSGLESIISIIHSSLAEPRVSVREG

Read-out in the first test: Tumor necrosis factor receptor superfamily member 6 (Homo sapiens) (UniProt P25445)
The test can be described thus: LTEA_HepaRG_FAS: Life Technologies and Expression Analysis (LTEA) Assay for Fas cell surface death receptor (FAS) using HepaRG (AID 2283447). As to conditions: mRNA level, 48 h; actives raise or lower the signal. A digest of the protocol: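 Differentiated human HepaRG cells, pre-cultured 48 h, were exposed in duplicate for 48 h to 8-point half-log concentrations (top 100 uM, 0.5% DMSO) in serum-free induction medium; FAS mRNA measured by qRT-PCR, normalized to ACTB/GAPDH/POLR2A, bidirectional fit versus DMSO.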
`CCN(CC)C(=O)c1cc(S(=O)(=O)Cc2ccccc2)c(N2CCC(c3ccccc3)CC2)cc1N(CC)CCN(C)C`: the AC50 (usually the concentration at which the activity in the assay is half-maximal) was 30.3 µM (active).
As for `CCN(Cc1cccc(S(=O)(=O)O)c1)c1ccc(C(=C2C=CC(=[N+](CC)Cc3cccc(S(=O)(=O)O)c3)C=C2)c2ccccc2S(=O)(=O)[O-])cc1`, the molecule was called inactive.
Still for that read-out and setting: the same measure for `O=C(OCCCCCCOC(=O)c1ccccc1)c1ccccc1`: “inactive”.
Turning to `CCCCCCCCCC(=O)O`, the call was inactive.
Take `CN(C)C(=O)C1(N2CCCCC2)CCN(CC[C@@]2(c3ccc(Cl)c(Cl)c3)CN(C(=O)c3ccccc3)CCO2)CC1`: the molecule was called inactive.
Still for that read-out and setting: for `CC[C@H](NC(=O)c1cc(F)ccc1NS(=O)(=O)c1cccc2cccnc12)c1ccccc1` the value was “inactive”; for `CN(C)c1ccc(C(=C2C=CC(=[N+](C)C)C=C2)c2ccc(N(C)C)cc2)cc1`, “inactive”.
The same measure, in the same setting: for `Cc1ncc(CO)c(CO)c1O` the value was “inactive”; for `CCCCCCCCCCCCO`, “inactive”; for `Cc1cccc2ccccc12`, “inactive”.
Still for that read-out and setting: for `O=CCCCC=O` the value was “inactive”; for `CC(C)(C)c1csc(-c2cc3cc(OCc4ccccc4CC(=O)O)ccc3o2)n1`, “inactive”.
Regarding `O=C(O)c1ccccc1C(=O)OCc1ccccc1`, the molecule was classed as inactive.
Still for that read-out and setting: for `CN1C(=O)CC[C@H]1c1cccnc1` the value was “inactive”; for `O=C=NCCCCCCN=C=O`, “inactive”; for `CC1=CC(=O)/C(=C(/C)O)C(=O)O1`, “inactive”.
Same read-out and setting: the same measure for `CCCOC(=O)c1cc(O)c(O)c(O)c1`: “inactive”; for `CCCCCc1ccc(N)cc1`: “inactive”.
For the molecule `COc1cc(C(=O)NC2CCN(C)CC2)ccc1Nc1ncc2c(n1)N(C1CCCC1)CC(F)(F)C(=O)N2C`, the AC50 was 9.78 µM (active).
For the molecule `CCOC(=O)O[C@H](C)OC(=O)c1ccc2c(c1)cc(C(=O)NC1CCN(C(C)C)CC1)n2Cc1cc(-c2ccc(Cl)s2)on1`, the call was inactive.
Consider `Oc1ccccc1`, for which the molecule was called inactive.
Same read-out and setting: for `CC[C@@H]1C[C@H](N(Cc2cc(C(F)(F)F)cc(C(F)(F)F)c2)C(C)=O)c2cc(C(F)(F)F)ccc2N1C(=O)OC(C)C` the value was “inactive”.
On to `Cc1cc(F)ccc1-c1cc(N2CC[C@@H](O)[C@H]2CO)ncc1N(C)C(=O)C(C)(C)c1cc(C(F)(F)F)cc(C(F)(F)F)c1`, for which the AC50 is 71.7 µM (active).
Consider `c1ccc(C[n+]2cccc3ccccc32)cc1`, for which the molecule was called inactive.
`CCCCCCCCOc1ccc(C(=O)c2ccccc2)c(O)c1`: the molecule was called inactive.
The same measure, in the same setting: for `CCO[Si](CCCNC(N)=O)(OCC)OCC` the value was “inactive”; for `COCC(C)OCC(C)OCC(C)O` (centres undefined), “inactive”; for `c1ccc2n[nH]nc2c1`, “inactive”.
Still for that read-out and setting: the same measure for `c1ccc2ccccc2c1`: “inactive”.
Same read-out and setting: the same measure for `O=c1ccc2ccccc2o1`: “inactive”.
For the molecule `NCc1cccc(C2CCN(C(=O)c3ccc(C#Cc4ccccc4F)o3)CC2)c1`, the outcome was inactive.
Same read-out and setting: the same measure for `O=C1O[C@H]([C@@H](O)CO)C(O)=C1O`: “inactive”; for `CCCCCCCCCCCO`: “inactive”; for `CCCCOC(=O)CC(CC(=O)OCCCC)(OC(C)=O)C(=O)OCCCC`: “inactive”.
`CC(C)(O)c1ccc(CNC(=O)c2cccnc2Oc2ccc3nonc3c2)cc1`: the molecule was classed as inactive.
In the case of `CN(C[C@@H](CC[N+]12CCC(C3CCCCC3)(CC1)CC2)c1ccc(Cl)c(Cl)c1)C(=O)c1cc(C(F)(F)F)cc(C(F)(F)F)c1`, the AC50 was 93.8 µM (active).
`Cc1occc1C(=O)Nc1ccc(C(=O)N2CCC(F)(F)/C(=C\C(=O)N3CCC(N4CCCCC4)CC3)c3ccccc32)cc1`: the outcome was inactive.

Read-out in the next test: Fatty acid synthase (Homo sapiens) (UniProt P49327)
The test can be described thus: LTEA_HepaRG_FASN: Life Technologies and Expression Analysis (LTEA) Assay for Fatty Acid Synthase (FASN) using HepaRG (AID 2283448). As to conditions: mRNA level, 48 h; actives raise or lower the signal. A digest of the protocol:
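FASN transcript measured by TaqMan qRT-PCR, normalised to three housekeeping genes, after 48 h chemical exposure of HepaRG cells. Eight-point half-log series from 100 uM in 0.5% DMSO, duplicates; gain or loss fitted against vehicle.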
Turning to `CCN(CC)C(=O)c1cc(S(=O)(=O)Cc2ccccc2)c(N2CCC(c3ccccc3)CC2)cc1N(CC)CCN(C)C`, the AC50 is 4.87 µM (active).
Turning to `CCN(Cc1cccc(S(=O)(=O)O)c1)c1ccc(C(=C2C=CC(=[N+](CC)Cc3cccc(S(=O)(=O)O)c3)C=C2)c2ccccc2S(=O)(=O)[O-])cc1`, the result was inactive.
The same measure, in the same setting: for `O=C(OCCCCCCOC(=O)c1ccccc1)c1ccccc1` the value was “inactive”; for `CCCCCCCCCC(=O)O`, “inactive”.
For `CN(C)C(=O)C1(N2CCCCC2)CCN(CC[C@@]2(c3ccc(Cl)c(Cl)c3)CN(C(=O)c3ccccc3)CCO2)CC1`, the AC50 is 61 µM (active).
With `CC[C@H](NC(=O)c1cc(F)ccc1NS(=O)(=O)c1cccc2cccnc12)c1ccccc1`, the molecule was classed as inactive.
For `CN(C)c1ccc(C(=C2C=CC(=[N+](C)C)C=C2)c2ccc(N(C)C)cc2)cc1`, the AC50 is 3.9 µM (active).
`Cc1ncc(CO)c(CO)c1O`: the call was inactive.
On the same count and under the same terms, the same measure for `CCCCCCCCCCCCO`: “inactive”; for `Cc1cccc2ccccc12`: “inactive”.
Still for that read-out and setting: the same measure for `O=CCCCC=O`: “inactive”.
Take `CC(C)(C)c1csc(-c2cc3cc(OCc4ccccc4CC(=O)O)ccc3o2)n1`: the AC50 is 84 µM (active).
As to `O=C(O)c1ccccc1C(=O)OCc1ccccc1`, the molecule was classed as inactive.
Same read-out and setting: for `CN1C(=O)CC[C@H]1c1cccnc1` the value was “inactive”.
As for `O=C=NCCCCCCN=C=O`, the result was inactive.
On the same count and under the same terms, for `CC1=CC(=O)/C(=C(/C)O)C(=O)O1` the value was “inactive”; for `CCCOC(=O)c1cc(O)c(O)c(O)c1`, “inactive”; for `CCCCCc1ccc(N)cc1`, “inactive”.
Regarding `COc1cc(C(=O)NC2CCN(C)CC2)ccc1Nc1ncc2c(n1)N(C1CCCC1)CC(F)(F)C(=O)N2C`, the concentration at half-maximal activity (AC50) is 46.5 µM (active).
Turning to `CCOC(=O)O[C@H](C)OC(=O)c1ccc2c(c1)cc(C(=O)NC1CCN(C(C)C)CC1)n2Cc1cc(-c2ccc(Cl)s2)on1`, the molecule was called inactive.
Still for that read-out and setting: the same measure for `Oc1ccccc1`: “inactive”; for `CC[C@@H]1C[C@H](N(Cc2cc(C(F)(F)F)cc(C(F)(F)F)c2)C(C)=O)c2cc(C(F)(F)F)ccc2N1C(=O)OC(C)C`: “inactive”; for `Cc1cc(F)ccc1-c1cc(N2CC[C@@H](O)[C@H]2CO)ncc1N(C)C(=O)C(C)(C)c1cc(C(F)(F)F)cc(C(F)(F)F)c1`: “inactive”.
Regarding `c1ccc(C[n+]2cccc3ccccc32)cc1`, the AC50 was 50 µM (active).
As for `CCCCCCCCOc1ccc(C(=O)c2ccccc2)c(O)c1`, the call was inactive.
Still for that read-out and setting: for `COCC(C)OCC(C)OCC(C)O` (centres undefined) the value was “inactive”; for `c1ccc2n[nH]nc2c1`, “inactive”.
On the same count and under the same terms, the same measure for `c1ccc2ccccc2c1`: “inactive”; for `O=c1ccc2ccccc2o1`: “inactive”.
Turning to `NCc1cccc(C2CCN(C(=O)c3ccc(C#Cc4ccccc4F)o3)CC2)c1`, the AC50 was 50 µM (active).
As to `O=C1O[C@H]([C@@H](O)CO)C(O)=C1O`, the molecule was classed as inactive.
Same read-out and setting: the same measure for `CCCCCCCCCCCO`: “inactive”.
The same measure, in the same setting: the same measure for `CCCCOC(=O)CC(CC(=O)OCCCC)(OC(C)=O)C(=O)OCCCC`: “inactive”.
The same measure, in the same setting: the same measure for `CC(C)(O)c1ccc(CNC(=O)c2cccnc2Oc2ccc3nonc3c2)cc1`: “inactive”.
With `CN(C[C@@H](CC[N+]12CCC(C3CCCCC3)(CC1)CC2)c1ccc(Cl)c(Cl)c1)C(=O)c1cc(C(F)(F)F)cc(C(F)(F)F)c1`, the AC50 was 13 µM (active).
Regarding `OCCO`, the result was inactive.
Regarding `Cc1occc1C(=O)Nc1ccc(C(=O)N2CCC(F)(F)/C(=C\C(=O)N3CCC(N4CCCCC4)CC3)c3ccccc32)cc1`, the AC50 is 19.4 µM (active).
